Assay outcomes (PubChem)
Most compounds without a hit are left out; they make up all but 3.8% or so of the library.
Mdm2-MdmX inh: disrupts the human Mdm2-MdmX interaction; O15151+Q00987; SaOS-2 split-luciferase Mdm2/MdmX complementation, luminescence; inhibition, % at 8 µM; hit rate 3% among 330,000; AID 485346;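 active = inhibition of at least 50% at 8 µM in the primary screen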
Target sequence (O15151 whole entry, looked up): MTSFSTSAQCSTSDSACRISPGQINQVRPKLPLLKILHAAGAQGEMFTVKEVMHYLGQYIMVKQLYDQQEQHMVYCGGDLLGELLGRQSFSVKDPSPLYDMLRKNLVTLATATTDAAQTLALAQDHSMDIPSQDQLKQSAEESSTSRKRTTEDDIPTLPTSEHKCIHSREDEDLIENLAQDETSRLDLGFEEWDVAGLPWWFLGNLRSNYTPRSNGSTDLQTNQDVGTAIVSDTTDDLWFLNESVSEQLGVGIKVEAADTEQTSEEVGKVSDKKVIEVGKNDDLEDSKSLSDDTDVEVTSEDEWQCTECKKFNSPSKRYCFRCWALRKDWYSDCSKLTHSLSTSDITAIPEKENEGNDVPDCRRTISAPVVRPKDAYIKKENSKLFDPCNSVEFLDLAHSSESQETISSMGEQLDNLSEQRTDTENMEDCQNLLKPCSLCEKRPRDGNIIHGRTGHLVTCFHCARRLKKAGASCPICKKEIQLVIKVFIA
Target sequence (Q00987 whole entry, looked up): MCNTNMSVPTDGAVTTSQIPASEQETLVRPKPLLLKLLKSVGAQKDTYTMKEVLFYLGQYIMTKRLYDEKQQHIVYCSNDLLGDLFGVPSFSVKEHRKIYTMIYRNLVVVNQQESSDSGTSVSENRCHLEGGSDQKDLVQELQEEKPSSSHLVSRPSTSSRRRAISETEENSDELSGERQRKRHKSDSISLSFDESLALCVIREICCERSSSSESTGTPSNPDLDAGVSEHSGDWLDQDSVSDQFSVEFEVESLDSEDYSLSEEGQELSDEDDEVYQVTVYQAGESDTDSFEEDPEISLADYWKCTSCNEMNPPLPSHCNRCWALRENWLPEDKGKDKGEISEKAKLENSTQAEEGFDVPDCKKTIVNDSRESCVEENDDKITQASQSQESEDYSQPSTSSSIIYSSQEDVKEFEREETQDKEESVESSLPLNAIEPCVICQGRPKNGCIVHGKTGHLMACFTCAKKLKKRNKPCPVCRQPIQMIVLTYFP
697 NFkB inh: lowers PMA/ionomycin-induced NF-kB signal in 697 B cells. 697 B-cell NF-kB luciferase reporter, 16 h. inhibition, % at 4 µM. hit rate 0.33% among 330,000. AID 435022; in the data active = inhibition above about 35%
Shn3 3UTR inh: Schnurri-3 reporter inhibition in Clone20 osteoblasts; Clone20 osteoblast Shn3 3'UTR firefly luciferase, 24 h; inhibition, % at 12.5 µM; hit rate 0.52% among 360,000; AID 588674;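 active = mean inhibition of at least 75% with every replicate also reaching 75%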;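 note: 0% = median of neutral control wells and 100% = pilot-screen positive control compound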
Gli-Sufu block: blocks Gli-Sufu signaling in a luciferase reporter. Sufu-KO-LIGHT fibroblasts, Gli luciferase reporter luminescence. inhibition, % at 5 µM. hit rate 0.74% among 340,000. AID 588413;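 active = inhibition above about 55%, limit read from the data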;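 note: 0% = DMSO-treated cells and 100% = wells with medium but no cells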
Jurkat NFkB inh: lowers PMA/ionomycin-induced NF-kB signal in Jurkat cells; PMA/ionomycin-induced NF-kB luciferase reporter, luminescence; inhibition, % at 4 µM; hit rate 0.53% among 330,000; in the data active = inhibition above about 50%
Jurkat NFkB conf: inhibitors of the PMA/ionomycin-induced NF-kB reporter in Jurkat cells, retest; shares compounds with Jurkat NFkB inh; Jurkat NF-kB luciferase, 16 h; inhibition, % at 4 µM; hit rate 27% among 2,700;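 active = inhibition reaching about 45% at 4 µM in either replicate, limit read from the data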;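 note: plate controls were PMA/ionomycin stimulated DMSO wells for no effect and unstimulated DMSO wells for full effect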
* hit, by the source's call.

Screening Cc1cc(C)c(CN2CCN(C(=O)Cn3cnc4c(OCc5ccccc5)ncnc43)CC2)c(C)c1 returned Mdm2-MdmX inh 45, 697 NFkB inh 33, Shn3 3UTR inh 80, Gli-Sufu block 46, Jurkat NFkB inh 59* and Jurkat NFkB conf 59*.
CC(C)(C)c1ccc(CC(=O)N2CCC2(C)C(=O)NCCC#N)cc1 (centres undefined) was read as Shn3 3UTR inh -18.
`CCC(=O)c1ccc(OCC(=O)Nc2ccccc2N2CCCCC2)cc1` gave Mdm2-MdmX inh 21, 697 NFkB inh -11, Shn3 3UTR inh -3, Gli-Sufu block 7, Jurkat NFkB inh 51* and Jurkat NFkB conf 11.
Clc1ccc2nc(C3CCN(Cc4nnnn4C4CCCCC4)CC3)[nH]c2c1 was read as Mdm2-MdmX inh 23, 697 NFkB inh 6, Shn3 3UTR inh -8, Gli-Sufu block 18 and Jurkat NFkB inh 9.
For Cc1cccc(C(=O)NNC(=O)C2CC2)c1 the results were Mdm2-MdmX inh 8, 697 NFkB inh -3, Shn3 3UTR inh 5, Gli-Sufu block -6 and Jurkat NFkB inh -8.
CCOc1ccccc1-n1c(CN2CCN(C(=O)c3ccco3)CC2)nc2ccccc2c1=O was read as Mdm2-MdmX inh 34, 697 NFkB inh -29, Shn3 3UTR inh 2, Gli-Sufu block 12, Jurkat NFkB inh 95* and Jurkat NFkB conf 24.
Screening Cc1cc(C(=O)CCC(=O)Nc2cccc(F)c2)c(C)s1 returned Shn3 3UTR inh -13.
For Cc1ccc(-n2nnc(-c3cc4ccccc4n3C)n2)cc1 the results were Mdm2-MdmX inh -95, 697 NFkB inh -182, Shn3 3UTR inh -159, Gli-Sufu block -110, Jurkat NFkB inh -152 and Jurkat NFkB conf -47.
Cc1cc2oc3ccc(NCCCn4ccnc4)cc3c(=O)c2cc1C was read as Mdm2-MdmX inh 10, 697 NFkB inh -199, Shn3 3UTR inh -22, Gli-Sufu block -38, Jurkat NFkB inh -167 and Jurkat NFkB conf -20.
`CN(C)c1ccc(-c2nc3ccccn3c2/N=C/c2ccc(Br)cc2)cc1` gave Mdm2-MdmX inh -38, 697 NFkB inh -106, Shn3 3UTR inh 24, Gli-Sufu block 30 and Jurkat NFkB inh -103.
Screening CCCCNc1ncnc2[nH]ncc12 returned Shn3 3UTR inh -10 and Gli-Sufu block 12.
For O=C(CNCc1ccc(Cl)cc1)Nc1cc(S(=O)(=O)N2CCCC2)ccc1Cl the results were Shn3 3UTR inh 10 and Gli-Sufu block -2.
Screening O=C1NC(Cc2ccccc2)c2nc3ccc(Br)cc3c(=O)n2-c2cc(Cl)ccc21 (centres undefined) returned Mdm2-MdmX inh 28, 697 NFkB inh 6 and Jurkat NFkB inh 10.
`COc1ccc(-c2nc3c(Br)c(N)c(Br)cc3o2)cc1` gave Mdm2-MdmX inh -78, 697 NFkB inh -145, Shn3 3UTR inh -61, Gli-Sufu block -67, Jurkat NFkB inh -181 and Jurkat NFkB conf -113.
COc1cccc(CN(C)C(=O)c2ccc(OCC(=O)Nc3cccc(C(F)(F)F)c3)c(OC)c2)c1 was read as Mdm2-MdmX inh 35, 697 NFkB inh -35, Shn3 3UTR inh 86*, Gli-Sufu block 11, Jurkat NFkB inh 56* and Jurkat NFkB conf 62*.
For COc1ccc(CCN2C(=O)C3C4C=CC(C3C2=O)C2C(=O)N(CCc3ccc(OC)c(OC)c3)C(=O)C42)cc1OC (centres undefined) the results were Mdm2-MdmX inh 8, 697 NFkB inh 21, Shn3 3UTR inh 71, Gli-Sufu block 8, Jurkat NFkB inh 59* and Jurkat NFkB conf 56*.
Cc1cc(C(=O)Nc2cccc(C(=O)O)c2)oc1C was read as Mdm2-MdmX inh 1, 697 NFkB inh -6, Shn3 3UTR inh 61, Gli-Sufu block -83, Jurkat NFkB inh 56* and Jurkat NFkB conf 5.
Screening O=C(Nc1ccc(-c2nc3ccccc3o2)cc1)C1CCCO1 (centres undefined) returned Mdm2-MdmX inh -138, 697 NFkB inh -124, Shn3 3UTR inh -16, Gli-Sufu block -77, Jurkat NFkB inh -180 and Jurkat NFkB conf -103.
For Cc1c(C(=O)OCC2CCCO2)[nH]c2c1C(=O)CC(c1ccco1)C2 (centres undefined) the results were Mdm2-MdmX inh 38, 697 NFkB inh -12, Shn3 3UTR inh 7, Gli-Sufu block 9, Jurkat NFkB inh 55* and Jurkat NFkB conf -3.
For Cc1cc(C)n(-c2nc3c(c(=O)[nH]c(=O)n3C)n2CC(O)COc2ccc(Cl)cc2Cl)n1 (centres undefined) the results were Mdm2-MdmX inh 46, 697 NFkB inh -31, Shn3 3UTR inh 26, Gli-Sufu block 17, Jurkat NFkB inh 51* and Jurkat NFkB conf 46.
O=C1C2C3C=CC(C3)C2C(=O)N1c1ccc(-c2nc3ccccc3o2)cc1 (centres undefined) was read as Mdm2-MdmX inh -22, 697 NFkB inh -107, Shn3 3UTR inh -14, Gli-Sufu block 24, Jurkat NFkB inh -172 and Jurkat NFkB conf -55.
COc1cc(/C=N/NC(=O)c2cc(-c3cccn3C)n[nH]2)cc(OC)c1OC was read as Mdm2-MdmX inh -50, 697 NFkB inh -7, Shn3 3UTR inh 22, Gli-Sufu block -3 and Jurkat NFkB inh 34.
`Cc1ccccc1-c1cc(-c2ccccc2O)on1` gave Mdm2-MdmX inh -309, 697 NFkB inh -98, Shn3 3UTR inh -45, Gli-Sufu block 13, Jurkat NFkB inh -193 and Jurkat NFkB conf -128.
O=C(c1ccco1)N1CCN(Cc2nnc(-c3cccc(Cl)c3)o2)CC1 was read as Mdm2-MdmX inh -24, 697 NFkB inh -3, Shn3 3UTR inh -1, Gli-Sufu block 29 and Jurkat NFkB inh 8.
For O=C(Nc1ccccc1)N1CCC(c2nc(-c3ccc(S(=O)(=O)N4CCOCC4)cc3)no2)CC1 the results were Mdm2-MdmX inh 40, 697 NFkB inh -82, Shn3 3UTR inh 44, Gli-Sufu block 5, Jurkat NFkB inh 53* and Jurkat NFkB conf 19.
`COc1cc2ccccc2cc1C(=O)Nc1ccccc1Cl` gave Mdm2-MdmX inh -247, 697 NFkB inh -145, Shn3 3UTR inh -26, Gli-Sufu block -47 and Jurkat NFkB inh -99.
O=C(NC1C=CS(=O)(=O)C1)c1sc2ccccc2c1Cl (centres undefined) was read as Mdm2-MdmX inh 48, 697 NFkB inh -4, Shn3 3UTR inh 10, Gli-Sufu block 7, Jurkat NFkB inh 56* and Jurkat NFkB conf 18.
`CCc1sc(C(=O)N2CCc3ccccc32)cc1C` gave Mdm2-MdmX inh -309, 697 NFkB inh -167, Shn3 3UTR inh -62, Gli-Sufu block -112, Jurkat NFkB inh -192 and Jurkat NFkB conf -102.
O=S(=O)(/C=C/c1cccc(Br)c1)N1CCOCC1 was read as Mdm2-MdmX inh 24, 697 NFkB inh 6, Shn3 3UTR inh -9, Gli-Sufu block -4 and Jurkat NFkB inh 3.
`CCc1ccc(/C=N/NC(=O)c2cc(C3CC3)nc3ccccc23)s1` gave Mdm2-MdmX inh 41, 697 NFkB inh -23, Gli-Sufu block 3, Jurkat NFkB inh 58* and Jurkat NFkB conf 33.
For Cc1cc(C)cc(N/C(N)=N/c2nc(C)cc(C)n2)c1 the results were Mdm2-MdmX inh 22, 697 NFkB inh -14, Shn3 3UTR inh 3, Gli-Sufu block 22, Jurkat NFkB inh 51* and Jurkat NFkB conf 10.
For Cc1cc(Sc2nc(N)ncc2[N+](=O)[O-])ncn1 the results were Mdm2-MdmX inh 14, 697 NFkB inh -3, Shn3 3UTR inh 59, Gli-Sufu block -3 and Jurkat NFkB inh 14.
`COc1ccccc1NCC(=O)N/N=C/c1cccnc1` gave Mdm2-MdmX inh 0, 697 NFkB inh 15, Shn3 3UTR inh 2, Gli-Sufu block 21 and Jurkat NFkB inh 5.
